In PubChem BioAssay AID1903 (Southern Research Specialized Biocontainment Screening …, 2009):
Screen size: about 310,000 compounds; about 1,200 (0.39%) were called active. How the calls were made is not given here. These entries were drawn from the full list. Potency and affinity values are given separately.

target: Large T antigen (Simian virus 40) (UniProt P03070); assay: SV40 large T antigen inhibitors, biochemical (AID 1903); conditions: SV40 large T antigen ATPase/helicase inhibition assay; at 20 µM; active compounds read high
Sequence (P03070 whole entry, looked up): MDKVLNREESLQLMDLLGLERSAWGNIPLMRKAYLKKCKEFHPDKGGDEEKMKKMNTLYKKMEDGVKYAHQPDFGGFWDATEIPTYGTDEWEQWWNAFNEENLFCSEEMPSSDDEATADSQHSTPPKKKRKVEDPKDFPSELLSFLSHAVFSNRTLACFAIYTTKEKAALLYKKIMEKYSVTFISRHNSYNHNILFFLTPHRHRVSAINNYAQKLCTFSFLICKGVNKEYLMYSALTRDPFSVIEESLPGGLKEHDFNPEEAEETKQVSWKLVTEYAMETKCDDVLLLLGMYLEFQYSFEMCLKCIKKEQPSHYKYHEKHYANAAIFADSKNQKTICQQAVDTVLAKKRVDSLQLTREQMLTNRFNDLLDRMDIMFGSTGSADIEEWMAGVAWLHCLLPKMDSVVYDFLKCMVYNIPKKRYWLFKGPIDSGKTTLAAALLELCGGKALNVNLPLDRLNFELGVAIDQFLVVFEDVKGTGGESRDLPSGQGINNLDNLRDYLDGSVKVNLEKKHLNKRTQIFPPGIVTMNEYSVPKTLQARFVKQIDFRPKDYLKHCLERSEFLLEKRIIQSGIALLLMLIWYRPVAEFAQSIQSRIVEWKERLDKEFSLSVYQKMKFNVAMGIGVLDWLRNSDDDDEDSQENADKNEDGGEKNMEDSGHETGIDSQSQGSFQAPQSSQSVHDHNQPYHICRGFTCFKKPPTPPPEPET

inhibition, inactive:
COc1ccc(-c2cc(=O)c3cc(OC)c(OC)cc3[nH]2)cc1 3.81%
Cc1ccc(/C=C(\NC(=O)c2ccccc2)C(=O)NCC2CCCO2)o1 (stereo unspecified) 6.08%
O=C(COc1ccc(C(=O)c2ccccc2)cc1)NC1CCCCCC1 -8.94%
NC(N)=Nc1nc2ccc(Cl)cc2c(=O)[nH]1 11.5%
COc1ccc(NC(=O)/C=C/c2ccc(OC(F)F)cc2)cn1 9.9%
COc1ccc(N2CCN(C(=O)CN3C(=O)NC(c4ccc(OC)cc4)(c4ccc(OC)cc4)C3=O)CC2)cc1 6.64%
Cc1cc(=O)n(CC=C(Cl)Cl)c2ccccc12 -7.91%
NC(=S)NN=C1c2ccccc2-c2ccccc21 7.35%
NC(=S)N/N=C/c1ccccc1 13%
CC(=O)Nc1ccc(NC(=O)CS(=O)(=O)c2cn(CC(=O)N3CCCC3)c3ccccc23)cc1 14%
Cc1ccc(-n2nc(C)c(NC(=O)CCl)c2C)cc1 9.64%
CC(C)CCNC(=O)c1cccc(S(=O)(=O)N2CCc3ccccc32)c1 11.5%
COC(=O)c1c(NC(=O)COC(=O)c2ccccn2)sc(C)c1C 11.7%
COc1cc(-c2nnc(SCc3cc(=O)oc4cc(C)ccc34)o2)cc(OC)c1OC 0.12%
COc1cc(-c2nnc(SCc3ccccc3Cl)o2)cc(OC)c1OC 4.19%
COc1ccccc1-c1nc2c(c(SCC(=O)N3CCCCC3)n1)Cc1c(CO)cnc(C)c1O2 4.68%
Cc1sc2ncn(CC(=O)NCc3ccccn3)c(=O)c2c1S(=O)(=O)N1CCOCC1 -0.92%
Nn1c(SCC(=O)N2CCCCCC2)nnc1-c1ccncc1 2.98%
Cc1ccc(S(=O)(=O)N2[C@@H](c3ccccc3)C(C(=O)O)=CC[C@H]2c2ccc(Cl)cc2)cc1 17.2%
Cc1ccc([C@@H]2CC=C(C(=O)O)[C@H](c3ccc(Cl)cc3)N2S(=O)(=O)c2ccc(C)cc2)cc1 21.6%
Cc1ccc(C(=O)COC(=O)CNC(=O)CNC(=O)c2ccc(C)cc2)cc1 10.1%
COc1cc(NC(=O)c2cc([N+](=O)[O-])ccc2NC(=O)CN2CCN(c3ccccn3)CC2)cc(OC)c1 2.42%
Cc1ccc(NC(=O)NCCN2CCCCC2)cc1 12.7%
Cc1cc(C)c(S(=O)(=O)NCCn2c(C)cc3ccccc32)c(C)c1 3.6%
NS(=O)(=O)c1ccc(-c2ccc(/C=C3\C(=O)Nc4ccccc43)o2)cc1 3.06%
NS(=O)(=O)c1ccc(-c2ccc(/C=C3\NC(=S)NC3=O)o2)cc1 34.2%
